Data from PMC7862700, “An all-to-all approach to the identification of sequence-specific readers for epigenetic DNA modifications on cytosine”.

Assays:
Assay in all cases: DAPPL (digital affinity profiling via proximity ligation, sequencing); 10 mM Tris-HCl pH 7.5, 50 mM NaCl, 1 mM DTT, 4% glycerol, room temperature, 30 min; GST-TFs on glutathione beads, 16-mer random dsDNA library, 0.1% formaldehyde crosslink after washing; high values mean tight binding
FEV = target: T1, FEV (Homo sapiens, UniProt Q99581 1-238); details: protein: recombinant; tags: N-terminal GST; dsDNA, one strand shown
T1 sequence: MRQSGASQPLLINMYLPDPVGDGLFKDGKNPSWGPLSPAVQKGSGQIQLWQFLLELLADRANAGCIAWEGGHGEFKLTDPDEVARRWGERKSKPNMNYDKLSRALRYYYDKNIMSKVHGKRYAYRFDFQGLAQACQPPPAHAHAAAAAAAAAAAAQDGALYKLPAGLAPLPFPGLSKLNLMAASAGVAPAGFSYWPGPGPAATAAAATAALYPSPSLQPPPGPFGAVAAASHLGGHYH
Summary of the method: (§1)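 Each value of binding signal is a hexamer's read frequency for a factor divided by the same hexamer's frequency in the tag-only sample. Barcoded, bead-captured GST fusions of human transcription factors made in yeast were pooled with that sample and incubated with 200 nmole of a random double-stranded 16-mer DNA library in Tris/NaCl/DTT/glycerol buffer at room temperature for 30 min. Washing, 0.1% formaldehyde crosslinking, proximity ligation, PCR and Illumina NextSeq500 sequencing followed.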

ETV5 = ETV5 (Homo sapiens, UniProt P41161 1-510); details: protein: recombinant; tags: N-terminal GST; dsDNA, one strand shown
Chain of ETV5 (P41161 whole entry): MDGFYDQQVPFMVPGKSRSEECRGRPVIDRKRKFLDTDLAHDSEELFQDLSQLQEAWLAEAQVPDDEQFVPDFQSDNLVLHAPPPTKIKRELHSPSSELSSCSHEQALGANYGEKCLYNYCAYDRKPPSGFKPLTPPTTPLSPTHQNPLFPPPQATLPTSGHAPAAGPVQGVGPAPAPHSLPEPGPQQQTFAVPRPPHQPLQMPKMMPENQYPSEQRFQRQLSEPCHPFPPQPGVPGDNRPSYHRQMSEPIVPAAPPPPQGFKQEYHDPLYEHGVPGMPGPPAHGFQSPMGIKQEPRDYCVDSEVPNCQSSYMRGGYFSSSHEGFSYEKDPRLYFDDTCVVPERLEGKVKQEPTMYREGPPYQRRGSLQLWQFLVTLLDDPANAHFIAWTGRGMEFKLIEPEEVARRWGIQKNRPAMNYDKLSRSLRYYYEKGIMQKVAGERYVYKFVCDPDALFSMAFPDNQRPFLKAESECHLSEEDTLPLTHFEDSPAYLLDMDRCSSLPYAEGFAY
Summary of the method: as §1

HSF1 = HSF1 (Homo sapiens, UniProt Q00613 1-529); details: protein: recombinant; tags: N-terminal GST; chain copies: 3; dsDNA, one strand shown
Chain of HSF1 (Q00613 whole entry): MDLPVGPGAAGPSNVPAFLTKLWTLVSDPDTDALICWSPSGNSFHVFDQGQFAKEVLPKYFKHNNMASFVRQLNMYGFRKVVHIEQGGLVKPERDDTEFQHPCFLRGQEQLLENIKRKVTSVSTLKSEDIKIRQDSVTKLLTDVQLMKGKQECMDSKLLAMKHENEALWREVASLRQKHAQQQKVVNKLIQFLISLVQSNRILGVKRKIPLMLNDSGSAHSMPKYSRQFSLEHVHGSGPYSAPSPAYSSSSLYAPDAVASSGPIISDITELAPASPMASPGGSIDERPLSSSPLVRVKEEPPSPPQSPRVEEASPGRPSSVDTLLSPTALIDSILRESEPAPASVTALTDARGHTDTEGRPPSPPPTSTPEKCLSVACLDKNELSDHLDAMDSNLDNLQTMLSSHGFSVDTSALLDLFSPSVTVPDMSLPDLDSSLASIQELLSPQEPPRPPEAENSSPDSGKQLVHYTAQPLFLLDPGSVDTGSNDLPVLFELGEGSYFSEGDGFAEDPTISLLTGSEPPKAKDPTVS
Summary of the method: as §1

SPIC = target: T2, SPIC (Homo sapiens, UniProt Q8N5J4 1-248); details: protein: recombinant; tags: N-terminal GST; dsDNA, one strand shown
T2 sequence: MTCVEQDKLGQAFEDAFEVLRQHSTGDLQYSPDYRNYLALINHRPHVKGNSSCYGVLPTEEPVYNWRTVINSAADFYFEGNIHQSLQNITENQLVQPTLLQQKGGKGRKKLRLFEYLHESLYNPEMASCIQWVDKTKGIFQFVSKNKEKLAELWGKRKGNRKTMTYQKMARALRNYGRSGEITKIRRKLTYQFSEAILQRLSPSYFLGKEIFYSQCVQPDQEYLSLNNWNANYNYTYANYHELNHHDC
Summary of the method: as §1

ELF4 = ELF4 (Homo sapiens, UniProt Q99607 1-663); details: protein: recombinant; tags: N-terminal GST; dsDNA, one strand shown
Chain of ELF4 (Q99607 whole entry): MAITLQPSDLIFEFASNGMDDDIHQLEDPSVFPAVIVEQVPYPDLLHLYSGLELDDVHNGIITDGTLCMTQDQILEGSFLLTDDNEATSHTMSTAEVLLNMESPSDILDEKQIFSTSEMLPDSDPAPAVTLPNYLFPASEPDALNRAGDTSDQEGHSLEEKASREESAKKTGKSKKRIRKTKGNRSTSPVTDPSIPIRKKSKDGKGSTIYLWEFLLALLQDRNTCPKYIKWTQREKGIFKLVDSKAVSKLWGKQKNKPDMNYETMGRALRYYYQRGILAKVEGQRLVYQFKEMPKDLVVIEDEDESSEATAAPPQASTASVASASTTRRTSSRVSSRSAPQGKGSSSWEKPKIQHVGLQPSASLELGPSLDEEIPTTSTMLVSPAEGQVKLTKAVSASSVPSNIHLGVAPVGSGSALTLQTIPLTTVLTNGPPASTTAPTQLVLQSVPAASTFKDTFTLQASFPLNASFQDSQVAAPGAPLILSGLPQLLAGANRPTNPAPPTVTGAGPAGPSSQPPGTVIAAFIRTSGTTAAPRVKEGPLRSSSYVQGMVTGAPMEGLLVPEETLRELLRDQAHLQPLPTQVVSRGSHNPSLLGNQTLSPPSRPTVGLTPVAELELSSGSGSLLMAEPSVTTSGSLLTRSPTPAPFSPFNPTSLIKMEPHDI
Summary of the method: as §1

ELK4 = target: T3, ELK4 (Homo sapiens, UniProt P28324-2 1-405); details: protein: recombinant; tags: N-terminal GST; dsDNA, one strand shown
T3 sequence: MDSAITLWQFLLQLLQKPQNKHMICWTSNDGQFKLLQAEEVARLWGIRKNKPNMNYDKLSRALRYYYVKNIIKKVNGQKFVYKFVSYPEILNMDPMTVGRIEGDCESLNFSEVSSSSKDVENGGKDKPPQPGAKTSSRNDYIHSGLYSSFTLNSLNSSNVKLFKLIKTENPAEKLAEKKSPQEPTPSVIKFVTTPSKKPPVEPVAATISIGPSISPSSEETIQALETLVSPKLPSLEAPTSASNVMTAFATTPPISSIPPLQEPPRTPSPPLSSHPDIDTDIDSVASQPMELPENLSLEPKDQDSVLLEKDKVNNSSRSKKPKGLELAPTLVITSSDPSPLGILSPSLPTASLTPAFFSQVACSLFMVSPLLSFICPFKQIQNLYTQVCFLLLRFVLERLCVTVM
Summary of the method: as §1

ETV2 = target: T4, ETV2 (Homo sapiens, UniProt O00321 1-342); details: protein: recombinant; tags: N-terminal GST; dsDNA, one strand shown
T4 sequence: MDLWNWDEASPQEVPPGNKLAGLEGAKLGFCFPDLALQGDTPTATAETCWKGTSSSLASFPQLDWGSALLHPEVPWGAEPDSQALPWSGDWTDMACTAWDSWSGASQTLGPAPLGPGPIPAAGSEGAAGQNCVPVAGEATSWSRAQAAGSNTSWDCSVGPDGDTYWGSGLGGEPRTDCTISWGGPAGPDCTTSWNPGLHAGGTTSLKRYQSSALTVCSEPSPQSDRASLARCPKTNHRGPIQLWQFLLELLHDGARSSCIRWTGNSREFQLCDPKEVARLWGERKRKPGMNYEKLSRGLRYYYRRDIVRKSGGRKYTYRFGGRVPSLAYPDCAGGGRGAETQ
Summary of the method: as §1

ELF3 = target: T5, ELF3 (Homo sapiens, UniProt P78545 1-371); details: protein: recombinant; tags: N-terminal GST; dsDNA, one strand shown
T5 sequence: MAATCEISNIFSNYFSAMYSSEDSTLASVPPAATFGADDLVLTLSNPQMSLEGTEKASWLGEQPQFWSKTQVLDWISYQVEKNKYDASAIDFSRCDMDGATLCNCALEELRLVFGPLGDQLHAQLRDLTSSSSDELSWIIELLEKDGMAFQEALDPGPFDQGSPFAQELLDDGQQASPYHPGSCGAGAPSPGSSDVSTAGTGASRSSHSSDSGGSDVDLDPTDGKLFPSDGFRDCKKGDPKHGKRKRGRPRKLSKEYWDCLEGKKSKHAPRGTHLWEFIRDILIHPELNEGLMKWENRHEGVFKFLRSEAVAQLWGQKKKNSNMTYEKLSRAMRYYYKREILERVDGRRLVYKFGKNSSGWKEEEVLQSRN
Summary of the method: as §1

CRX = CRX (Homo sapiens, UniProt O43186 1-299); details: protein: recombinant; tags: N-terminal GST; dsDNA, one strand shown
Chain of CRX (O43186 whole entry): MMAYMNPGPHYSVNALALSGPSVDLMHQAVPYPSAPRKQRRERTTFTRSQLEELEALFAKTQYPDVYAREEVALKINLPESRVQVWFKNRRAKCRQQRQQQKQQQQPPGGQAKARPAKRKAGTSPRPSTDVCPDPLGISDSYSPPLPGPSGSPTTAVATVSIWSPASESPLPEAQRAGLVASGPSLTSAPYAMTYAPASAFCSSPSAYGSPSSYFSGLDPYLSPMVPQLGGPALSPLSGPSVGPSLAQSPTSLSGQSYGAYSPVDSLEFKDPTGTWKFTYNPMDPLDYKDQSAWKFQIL
Summary of the method: as §1

ETV1 = ETV1 (Homo sapiens, UniProt P50549 1-477); details: protein: recombinant; tags: N-terminal GST; dsDNA, one strand shown
Chain of ETV1 (P50549 whole entry): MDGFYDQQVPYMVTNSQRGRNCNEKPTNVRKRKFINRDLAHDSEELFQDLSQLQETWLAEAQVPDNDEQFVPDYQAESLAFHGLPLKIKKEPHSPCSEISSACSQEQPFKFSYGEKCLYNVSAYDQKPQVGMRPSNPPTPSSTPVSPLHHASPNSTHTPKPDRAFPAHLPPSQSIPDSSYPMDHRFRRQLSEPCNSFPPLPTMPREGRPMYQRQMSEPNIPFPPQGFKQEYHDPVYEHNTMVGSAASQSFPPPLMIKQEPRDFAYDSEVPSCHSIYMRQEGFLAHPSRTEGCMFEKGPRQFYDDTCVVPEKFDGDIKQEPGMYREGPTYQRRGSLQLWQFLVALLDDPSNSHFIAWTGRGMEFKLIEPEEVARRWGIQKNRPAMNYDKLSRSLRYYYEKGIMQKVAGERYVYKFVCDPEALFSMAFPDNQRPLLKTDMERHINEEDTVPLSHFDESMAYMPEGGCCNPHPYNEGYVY
Summary of the method: as §1

ERF = target: T6, ERF (Homo sapiens, UniProt P50548 1-548); details: protein: recombinant; tags: N-terminal GST; dsDNA, one strand shown
T6 sequence: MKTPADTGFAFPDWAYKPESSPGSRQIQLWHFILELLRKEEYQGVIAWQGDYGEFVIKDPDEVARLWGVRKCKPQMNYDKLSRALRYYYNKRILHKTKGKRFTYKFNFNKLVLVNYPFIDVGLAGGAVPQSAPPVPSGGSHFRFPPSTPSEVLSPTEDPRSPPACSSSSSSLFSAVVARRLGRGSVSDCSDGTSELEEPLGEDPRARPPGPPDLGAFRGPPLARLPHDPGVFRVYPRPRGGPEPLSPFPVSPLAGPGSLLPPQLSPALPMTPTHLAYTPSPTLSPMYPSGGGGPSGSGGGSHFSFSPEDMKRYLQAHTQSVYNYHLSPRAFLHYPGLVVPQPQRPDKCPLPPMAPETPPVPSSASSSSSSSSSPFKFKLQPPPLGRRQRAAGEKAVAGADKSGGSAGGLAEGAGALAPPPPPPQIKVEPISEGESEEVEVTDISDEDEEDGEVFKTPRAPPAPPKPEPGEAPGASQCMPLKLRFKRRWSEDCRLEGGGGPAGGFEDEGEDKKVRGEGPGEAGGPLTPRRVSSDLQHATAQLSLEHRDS
Summary of the method: as §1

ETV3L = target: T7, ETV3L (Homo sapiens, UniProt Q6ZN32 1-361); details: protein: recombinant; tags: N-terminal GST; dsDNA, one strand shown
T7 sequence: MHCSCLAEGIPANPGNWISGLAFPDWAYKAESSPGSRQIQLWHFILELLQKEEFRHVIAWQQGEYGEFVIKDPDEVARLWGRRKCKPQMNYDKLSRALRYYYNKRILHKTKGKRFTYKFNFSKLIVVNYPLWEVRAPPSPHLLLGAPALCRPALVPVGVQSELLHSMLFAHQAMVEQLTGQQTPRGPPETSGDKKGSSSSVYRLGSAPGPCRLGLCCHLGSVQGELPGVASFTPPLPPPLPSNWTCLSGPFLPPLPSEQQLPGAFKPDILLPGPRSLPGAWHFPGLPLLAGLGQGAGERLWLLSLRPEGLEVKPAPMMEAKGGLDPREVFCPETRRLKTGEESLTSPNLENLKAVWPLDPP
Summary of the method: as §1

ETS2 = target: T8, ETS2 (Homo sapiens, UniProt P15036 1-469); details: protein: recombinant; tags: N-terminal GST; dsDNA, one strand shown
T8 sequence: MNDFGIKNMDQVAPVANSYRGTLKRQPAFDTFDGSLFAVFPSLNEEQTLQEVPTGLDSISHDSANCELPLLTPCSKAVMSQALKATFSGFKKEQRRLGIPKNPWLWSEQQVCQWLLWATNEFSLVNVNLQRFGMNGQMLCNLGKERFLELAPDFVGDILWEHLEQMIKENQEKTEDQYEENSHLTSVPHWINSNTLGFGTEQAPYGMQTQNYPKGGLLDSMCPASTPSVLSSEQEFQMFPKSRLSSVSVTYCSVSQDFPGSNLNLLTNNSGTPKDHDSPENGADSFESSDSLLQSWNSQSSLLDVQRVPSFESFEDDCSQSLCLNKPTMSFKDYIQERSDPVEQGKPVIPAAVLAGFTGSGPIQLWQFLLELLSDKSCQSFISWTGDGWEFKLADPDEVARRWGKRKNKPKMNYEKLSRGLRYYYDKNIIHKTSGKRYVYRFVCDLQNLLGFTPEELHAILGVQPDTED
Summary of the method: as §1

SPDEF = target: T9, SPDEF (Homo sapiens, UniProt O95238 1-335); details: protein: recombinant; tags: N-terminal GST; dsDNA, one strand shown
T9 sequence: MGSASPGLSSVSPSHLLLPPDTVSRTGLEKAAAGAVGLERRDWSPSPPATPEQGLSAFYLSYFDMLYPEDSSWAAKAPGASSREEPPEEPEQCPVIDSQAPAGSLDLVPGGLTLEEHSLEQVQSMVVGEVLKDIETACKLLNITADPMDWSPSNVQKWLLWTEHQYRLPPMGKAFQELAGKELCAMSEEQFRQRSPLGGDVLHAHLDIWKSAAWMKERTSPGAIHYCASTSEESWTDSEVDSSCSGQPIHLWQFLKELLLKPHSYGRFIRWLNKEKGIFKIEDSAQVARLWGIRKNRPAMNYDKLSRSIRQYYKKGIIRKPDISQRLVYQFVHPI
Summary of the method: as §1

ETV7 = target: T10, ETV7 (Homo sapiens, UniProt Q9Y603 1-341); details: protein: recombinant; tags: N-terminal GST; dsDNA, one strand shown
T10 sequence: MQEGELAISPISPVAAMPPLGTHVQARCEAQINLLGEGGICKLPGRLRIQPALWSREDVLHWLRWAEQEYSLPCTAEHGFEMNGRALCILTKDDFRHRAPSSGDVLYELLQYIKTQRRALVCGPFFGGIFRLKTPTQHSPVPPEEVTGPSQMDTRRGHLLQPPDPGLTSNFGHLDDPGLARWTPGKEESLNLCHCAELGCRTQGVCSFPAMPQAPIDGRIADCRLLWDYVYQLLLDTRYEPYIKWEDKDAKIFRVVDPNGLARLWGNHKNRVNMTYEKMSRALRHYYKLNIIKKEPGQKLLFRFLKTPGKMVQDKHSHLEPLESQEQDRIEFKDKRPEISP
Summary of the method: as §1

ELF5 = target: T11, ELF5 (Homo sapiens, UniProt Q9UKW6-2 1-255); details: protein: recombinant; tags: N-terminal GST; dsDNA, one strand shown
T11 sequence: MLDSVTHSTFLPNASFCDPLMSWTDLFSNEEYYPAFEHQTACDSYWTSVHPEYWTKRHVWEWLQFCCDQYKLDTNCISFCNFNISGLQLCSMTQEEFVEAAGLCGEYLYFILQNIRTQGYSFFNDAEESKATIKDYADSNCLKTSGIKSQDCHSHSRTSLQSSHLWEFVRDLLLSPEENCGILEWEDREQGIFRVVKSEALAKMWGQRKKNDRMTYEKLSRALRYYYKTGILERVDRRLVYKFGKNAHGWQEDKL
Summary of the method: as §1

ETV3 = target: T12, ETV3 (Homo sapiens, UniProt P41162-2 1-143); details: protein: recombinant; tags: N-terminal GST; dsDNA, one strand shown
T12 sequence: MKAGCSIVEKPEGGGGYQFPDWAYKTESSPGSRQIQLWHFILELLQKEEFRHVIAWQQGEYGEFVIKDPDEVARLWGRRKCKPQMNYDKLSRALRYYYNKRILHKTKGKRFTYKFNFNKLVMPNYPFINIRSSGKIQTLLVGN
Summary of the method: as §1

ETV6 = ETV6 (Homo sapiens, UniProt P41212 1-452); details: protein: recombinant; tags: N-terminal GST; dsDNA, one strand shown
Chain of ETV6 (P41212 whole entry): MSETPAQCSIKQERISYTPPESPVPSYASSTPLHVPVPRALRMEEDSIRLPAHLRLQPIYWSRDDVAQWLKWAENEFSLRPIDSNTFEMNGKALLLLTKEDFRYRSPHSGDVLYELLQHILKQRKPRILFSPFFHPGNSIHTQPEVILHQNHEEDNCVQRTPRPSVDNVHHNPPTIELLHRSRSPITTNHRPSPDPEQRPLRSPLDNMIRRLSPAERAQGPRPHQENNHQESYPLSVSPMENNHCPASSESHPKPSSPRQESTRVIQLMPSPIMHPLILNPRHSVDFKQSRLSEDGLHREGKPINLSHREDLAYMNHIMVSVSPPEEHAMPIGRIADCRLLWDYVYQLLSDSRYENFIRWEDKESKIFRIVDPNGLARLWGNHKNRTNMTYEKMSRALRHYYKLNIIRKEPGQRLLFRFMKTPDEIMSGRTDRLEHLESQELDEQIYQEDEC
Summary of the method: as §1

## AAAACA
FEV
  binding signal: 1.34 fold enrichment (6-mer frequency, TF over GST control)
ETV5
  binding signal: 1.31 fold enrichment (6-mer frequency, TF over GST control)
HSF1
  binding signal: 1.25 fold enrichment (6-mer frequency, TF over GST control)
SPIC
  binding signal: 1.42 fold enrichment (6-mer frequency, TF over GST control)
ELF4
  binding signal: 1.39 fold enrichment (6-mer frequency, TF over GST control)
ELK4
  binding signal: 1.22 fold enrichment (6-mer frequency, TF over GST control)
ETV2
  binding signal: 1.34 fold enrichment (6-mer frequency, TF over GST control)
ELF3
  binding signal: 1.38 fold enrichment (6-mer frequency, TF over GST control)
CRX
  binding signal: 1.13 fold enrichment (6-mer frequency, TF over GST control)
ETV1
  binding signal: 1.37 fold enrichment (6-mer frequency, TF over GST control)
ERF
  binding signal: 1.26 fold enrichment (6-mer frequency, TF over GST control)
ETV3L
  binding signal: 1.32 fold enrichment (6-mer frequency, TF over GST control)
ETS2
  binding signal: 1.38 fold enrichment (6-mer frequency, TF over GST control)
SPDEF
  binding signal: 1.29 fold enrichment (6-mer frequency, TF over GST control)
ETV7
  binding signal: 1.34 fold enrichment (6-mer frequency, TF over GST control)
ELF5
  binding signal: 1.34 fold enrichment (6-mer frequency, TF over GST control)
ETV3
  binding signal: 1.31 fold enrichment (6-mer frequency, TF over GST control)
ETV6
  binding signal: 1.27 fold enrichment (6-mer frequency, TF over GST control)
